Reference: publication PMC8384837, “Expanding the binding specificity for RNA recognition by a PUF domain”

Target: PUM1 PUF domain R5-GRS (Homo sapiens, UniProt Q14671 828-1176, C1007G;Q1011S)
Assay: yeast three-hybrid, YBZ-1, SC-Leu-His + 0.5 mM 3-AT, 4 days
Settings: tags: N-Gal4 AD-HA kept; label: inside an RPR1-promoter hybrid RNA with tandem MS2 sites; ssRNA
How it was run: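 Pumilio-1 PUF domain libraries, randomized at the three base-contacting residues of each repeat, were co-expressed with matching RNA elements from a centromeric plasmid in strain YBZ-1, which carries a LexA–MS2 coat fusion and a HIS3 reporter. Transformants grew for four days on SC-Leu (input) or on SC-Leu-His + 0.5 mM 3-AT (selection), and the repeat regions were PCR-amplified and Illumina-sequenced. The interaction score is the log change in variant frequency from input to selection. That logarithm is base 2, with a pseudocount of 1 where a variant was absent.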

Sequence of PUM1 PUF domain R5-GRS (Q14671 828-1176 C1007G/Q1011S): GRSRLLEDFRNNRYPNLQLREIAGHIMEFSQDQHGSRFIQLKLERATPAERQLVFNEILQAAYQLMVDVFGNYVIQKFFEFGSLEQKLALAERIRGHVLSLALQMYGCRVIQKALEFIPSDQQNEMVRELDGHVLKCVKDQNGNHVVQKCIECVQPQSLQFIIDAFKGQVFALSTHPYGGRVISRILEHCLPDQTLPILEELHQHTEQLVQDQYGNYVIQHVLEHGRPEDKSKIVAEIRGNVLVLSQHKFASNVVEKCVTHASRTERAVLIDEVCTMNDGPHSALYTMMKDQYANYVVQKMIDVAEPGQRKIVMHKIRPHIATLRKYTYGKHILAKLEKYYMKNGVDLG

Sequence | binding signal
GGCUAGAACUAGUGGAUCCCCCGGCGCCCGGCGGCUCGAGCCCGGGUAAGUGUUAAUAGUCUGCAUGCCGCCGGGCGCCAUGCCUGCAGGUCGACUCUAGAAAACAUG | 4.35 log2 enrichment (interaction score)
GGCUAGAACUAGUGGAUCCCCCGGCGCCCGGCGGCUCGAGCCCGGGUAAGUGUCAAUAGUCUGCAUGCCGCCGGGCGCCAUGCCUGCAGGUCGACUCUAGAAAACAUG | 1.13 log2 enrichment (interaction score)
GGCUAGAACUAGUGGAUCCCCCGGCGCCCGGCGGCUCGAGCCCGGGUAAGUGUAAAUAGUCUGCAUGCCGCCGGGCGCCAUGCCUGCAGGUCGACUCUAGAAAACAUG | 3.71 log2 enrichment (interaction score)
GGCUAGAACUAGUGGAUCCCCCGGCGCCCGGCGGCUCGAGCCCGGGUAAGUGUGAAUAGUCUGCAUGCCGCCGGGCGCCAUGCCUGCAGGUCGACUCUAGAAAACAUG | 2.01 log2 enrichment (interaction score)
